AmpC inh detg: qHTS Inhibitors of AmpC Beta-Lactamase (assay with detergent) | actives 0.041% (n = 370,000) | Potency, µM (series often up to 114 µM), most hits filed as inhibitors | AmpC hydrolysis of nitrocefin, absorbance 480 nm, 0.01% Triton | AID 485294, 2010; further: nearly all actives have a fitted effect of over 25% in size
Target sequence (P00811 whole entry, looked up): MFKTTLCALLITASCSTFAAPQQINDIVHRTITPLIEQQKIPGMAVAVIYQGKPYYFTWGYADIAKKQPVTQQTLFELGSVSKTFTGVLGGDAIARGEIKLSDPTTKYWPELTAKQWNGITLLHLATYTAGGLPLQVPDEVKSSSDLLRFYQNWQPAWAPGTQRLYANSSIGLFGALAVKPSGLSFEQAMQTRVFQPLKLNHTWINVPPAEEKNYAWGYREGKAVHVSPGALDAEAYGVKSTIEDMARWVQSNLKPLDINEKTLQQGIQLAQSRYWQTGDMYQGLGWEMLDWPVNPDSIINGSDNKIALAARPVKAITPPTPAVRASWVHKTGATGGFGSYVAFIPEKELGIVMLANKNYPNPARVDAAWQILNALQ
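AmpC (5.3 nM in the dispensed reagent) in 20 mM phosphate pH 7.0 with 0.01% (detergent screen) or 0.0001% Triton X-100 was preincubated with compounds for 15 min at room temperature. Nitrocefin was then added from an 800 uM solution, and hydrolysis was followed at 480 nm.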
AmpC inh no detg: qHTS Inhibitors of AmpC Beta-Lactamase (assay without detergent). P00811. AmpC nitrocefin hydrolysis, absorbance 480 nm, 0.0001% Triton. Potency, µM (doses to about 57.1 µM), usual class: inhibitors. actives 0.52% (n = 330,000). AID 485341, 2010; further: nearly all actives have a fitted effect of over 20% in size
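AmpC (5.3 nM in the dispensed reagent) in 20 mM phosphate pH 7.0 with 0.01% (detergent screen) or 0.0001% Triton X-100 was preincubated with compounds for 15 min at room temperature. Nitrocefin was then added from an 800 uM solution, and hydrolysis was followed at 480 nm.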
Sm TGR block: qHTS Assay for the Inhibitors of Schistosoma Mansoni Peroxiredoxins; Potency, µM (titrated, usually from 114 µM), most hits filed as inhibitors; purified TGR, DTNB reduction, TNB absorbance 405 nm; actives 3% (n = 360,000); further: nearly all actives have a fitted effect of over 60% in size
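First, TGR (20 nM dispensed) and NADPH were mixed with compound. Second, a 15 min room-temperature incubation followed. Third, further NADPH and then DTNB were added to start the reaction. Finally, TNB absorbance was monitored kinetically.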
A number is an active result; n = inactive; u = inconclusive; x = not tested or not shown; [ ] = dose if it differs, or a comment. An excerpt weighted towards active compounds, which were near 3.3% of everything screened. The call rests on the fitted dose curve; in most records, active means well fitted curve in the direction sought with a large enough effect; inconclusive means small, poorly fitted or top-dose-only effect, or another doubt; inactive means no such curve, though single readings can be large; an effect the other way counts as inactive or inconclusive.

SMILES | AmpC inh detg | AmpC inh no detg | Sm TGR block
O=C(O)CCc1ccc(-c2ccc(Cl)cc2)n1NC(=O)c1ccc(O)cc1 | n | n | n
CCN1CCN(Cc2nc3c(c(=O)n(C)c(=O)n3C)n2Cc2cccc3ccccc23)CC1 | n | 0.16µM | n
Cc1ccc([N+](=O)[O-])cc1 | n | n | n
COCCNC(=O)/C(C#N)=C/c1ccc(C)o1 | n | n | n
CCOc1ccc(CC(=O)Nc2c(C(=O)c3ccc(F)cc3)oc3ccc(Cl)cc23)cc1OCC | n | x | n
COc1ccc(NS(=O)(=O)c2cccc3nonc23)c(OC)c1 | n | n | 18µM
CCc1cccc(C)c1NC(=O)Cn1c(NCCO)nc2ccccc21 | n | n | n
O=C(O)c1cc(-c2ccco2)nn1-c1cccc(Cl)c1 | n | n | 63µM
CCOc1ccc(C2C(=O)N(C3CCCCCC3)CC(=O)N2CCc2ccccc2)cc1OC (configuration not stated) | n | x | n
CCOC(=O)c1c(/N=C/c2c(O)n(-c3ccc(F)cc3)c(=S)[nH]c2=O)sc2c1CCCC2 | n | n | u
CN1C(=O)N(C)C(=O)C2(Cc3c(ccc4ccccc34)N(C)C2)C1=O | n | n | n
CC(C)(C)c1ccccc1NC(=O)CN1C(=O)NC(Cc2ccccc2)C1=O (configuration not stated) | n | n | 50µM
Cc1ccc(S(=O)(=O)Nc2cc(C)c(O)c(Sc3n[nH]c(C)n3)c2)cc1 | n | n | 45µM
O=C(Cn1ncc2c3ccccc3n(Cc3cccc(Cl)c3)c2c1=O)N1CCCCCC1 | n | x | n
O=C(CSc1ncc(-c2ccccc2)[nH]1)Nc1ccc(Cl)cc1 | n | x | n
COc1ccccc1CNS(=O)(=O)c1cc(Br)cc2c1N(C(=O)C1CC1)CC2 | n | x | n
CCN(CC)c1ccc(NC(=O)COc2ccc(C#N)cc2)cc1S(=O)(=O)Nc1ccc(OC)cc1 | n | 5.01µM | n
Cc1ccc(S(=O)(=O)C(CNC(=O)c2ccccc2F)c2cccs2)cc1 (configuration not stated) | n | x | n
Cc1ccc(N2C(=O)/C(=C/c3ccco3)SC2=S)cc1 | u | n | n
CC(C)(C)NC(=O)CN1CCN(C(=O)CCl)CC1 | n | n | 45µM
CCOC(=O)c1cccc(NC(=O)CCC(=O)N2CC(C)Oc3ccc(C)cc32)c1 (configuration not stated) | n | x | n
O=C(NCc1ccccc1Cl)C(=O)NCC(c1ccco1)S(=O)(=O)c1cccs1 (configuration not stated) | n | x | 31.6µM
CCOCCCn1c(SCC(=O)Nc2ccccc2CC)nc2ccccc2c1=O | n | x | n
Cc1ccc(NC(=O)CSc2nc3nccnc3c(=O)n2CCc2c[nH]c3ccccc23)cc1 | n | x | n
CCOC(=O)c1cc(-c2ccccc2)nn1CCC#N | n | n | n
SMILES | AmpC inh detg | AmpC inh no detg | Sm TGR block
Cc1ccc2nc(SC(Cc3cc(Cl)ccc3Cl)C(=O)O)[nH]c2c1 (configuration not stated) | n | x | n
CC(C)(C)OC(=O)N1CCC(c2c(C(=O)Nc3ccc4c(c3)OCCO4)cnn2-c2ccc(F)cc2F)CC1 | n | x | n
COc1ccc(S(=O)(=O)N2CCC(C(=O)N[C@H](C(=O)NC3CCCC3)C(C)C)CC2)cc1 | n | n | 89µM
O=C(/C=C/c1ccc([N+](=O)[O-])s1)N1CCCCC1 | u | n | 20µM
CC(C)Sc1ncc(Cl)c(C(=O)N(Cc2ccc(F)cc2)C2CCS(=O)(=O)C2)n1 (configuration not stated) | n | x | n
Cc1ccc(/C=C2\C(=O)NC(=O)N(Cc3ccccc3Cl)C2=O)o1 | n | n | u
O=[N+]([O-])c1cc(S(=O)(=O)C(F)(F)F)ccc1Sc1nc2ccccc2[nH]1 | n | n | 28.2µM
COc1ccc(NC(=S)Nc2ccc3snnc3c2)cc1 | n | n | 15.8µM
CS(=O)(=O)NC1c2cccc3cccc(c23)C1Sc1nncn1/N=C/c1ccco1 (configuration not stated) | u | n | 50µM
Cc1cc(C)c(C(=O)O)c(Cl)n1 | n | n | 40µM
O=C(Cn1cc2c(n1)CCCC2)N1CCc2ccccc21 | n | n | n
COc1ccc(-c2noc(CN(C(=O)COc3cc(C)c(Br)c(C)c3)C(C)C)n2)cc1 | n | x | n
Cc1ccccc1-c1noc(-c2ccc(N3CCC(C)CC3)c([N+](=O)[O-])c2)n1 | n | x | n
Cc1ccccc1-c1nc(CS(=O)CC(=O)NCCc2ccc(Cl)cc2)c(C)o1 (configuration not stated) | n | n | 28.2µM
O=C(CCC1N=C2c3ccccc3N=C(SCc3ccc(Cl)cc3)N2C1=O)N1CCN(c2ccccc2)CC1 (configuration not stated) | n | x | n
O=C(c1ccco1)N1CCN(C(c2cccs2)c2nnnn2C2CCCC2)CC1 (configuration not stated) | n | n | n

Compound activity as filed in PubChem.
